Records with an inconclusive call do not appear. Entries that show only a call come without a potency. The source made the active and inactive calls. Calls follow the shape of the dose curve; as a rule, active = well fitted inhibition curve with a large enough effect; inconclusive = small, poorly fitted or top-dose-only effect; inactive = flat fitted curve, though single readings scatter.
system: CP305; experiment: qHTS profiling for inhibitors of Plasmodium falciparum proliferation (AID 504749); also: nearly all actives have a fitted effect of over 60% in size; details: P. falciparum in erythrocytes, SYBR Green DNA, 72 h; series mostly up to 28.7 µM
Method in brief: (§1)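 Each compound contacts P. falciparum-infected red blood cells for 72 h at 37 C; lysis buffer (Tris, EDTA, saponin, Triton X, SYBR Green I) is added and fluorescence measured next morning; values normalized to controls.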
Potency is read from the fitted curve at half-maximal effect.

SMILES	Potency
CCN(CC)CCOc1ccc(-c2nc3cc(Cl)ccc3s2)cc1	inactive
CC[C@@]1(O)C(=O)OCc2c1cc1n(c2=O)Cc2cc3c([N+](=O)[O-])cccc3nc2-1	8.49 µM (active)
C=C1C(=CC=C2CCC[C@@]3(C)[C@@H]2CC[C@H]3[C@H](C)CCCC(C)C)C[C@@H](O)C[C@@H]1O	inactive
Cc1cn([C@H]2C[C@H](O)[C@@H](CO)O2)c(=O)[nH]c1=O	inactive
CN(C)CCCN1c2ccccc2C(C)(C)c2ccccc21	inactive
O=CCCCC=O	inactive
CC(C)=O	inactive
O=C(O)c1cc(=O)c2c3nc4ccccc4oc-3cc(=O)c2[nH]1	inactive
CCCCC(=O)O[C@]1(C(=O)CO)[C@H](C)C[C@H]2[C@@H]3CCC4=CC(=O)C=C[C@]4(C)[C@@]3(F)[C@@H](O)C[C@@]21C	inactive
CN1C(=O)CN2CCc3ccccc3C2c2cc(Cl)ccc21 (stereo unspecified)	inactive
COC(=O)C1=C(C#N)NC(C)=C(C(=O)OC(C)C)C1c1cccc([N+](=O)[O-])c1 (stereo unspecified)	13.5 µM (active)
CC(C)N=c1cc2n(-c3ccc(Cl)cc3)c3ccccc3nc-2cc1Nc1ccc(Cl)cc1	inactive
CC1=C(/C=C/C(C)=C/C=C/C(C)=C/CO)C(C)(C)CCC1	inactive
O=C(Nc1ccc(Br)cc1)c1cc(Br)c(Br)s1	16.9 µM (active)
CC1=C(/C=C/C(C)=C/C=C/C(C)=C/C=C/C=C(C)/C=C/C=C(C)/C=C/C2=C(C)C(=O)CCC2(C)C)C(C)(C)CCC1=O	inactive
CCCCC(CC)COC(=O)CC(C(=O)OCC(CC)CCCC)S(=O)(=O)O (stereo unspecified)	inactive

system: CP315; experiment: as above; details: P. falciparum in erythrocytes, SYBR Green DNA, 72 h; series mostly up to 28.7 µM
Method in brief: as §1

SMILES	Potency
CCN(CC)CCOc1ccc(-c2nc3cc(Cl)ccc3s2)cc1	inactive
O=C(Nc1cccc(C(F)(F)F)c1)c1cc(Br)cc(Br)c1O	15.1 µM (active)
C=C1C(=CC=C2CCC[C@@]3(C)[C@@H]2CC[C@H]3[C@H](C)CCCC(C)C)C[C@@H](O)C[C@@H]1O	inactive
Cc1cn([C@H]2C[C@H](O)[C@@H](CO)O2)c(=O)[nH]c1=O	inactive
CN(C)CCCN1c2ccccc2C(C)(C)c2ccccc21	inactive
O=CCCCC=O	inactive
CC(C)=O	inactive
O=C(O)c1cc(=O)c2c3nc4ccccc4oc-3cc(=O)c2[nH]1	inactive
CCOC(=O)C1=C(C)NC(C)=C(C(=O)OCC)C1c1ccccc1C=CC(=O)OC(C)(C)C	10.7 µM (active)
CCCCC(=O)O[C@]1(C(=O)CO)[C@H](C)C[C@H]2[C@@H]3CCC4=CC(=O)C=C[C@]4(C)[C@@]3(F)[C@@H](O)C[C@@]21C	inactive
Clc1cc(Cl)c(OCC#CI)cc1Cl	inactive
CN1C(=O)CN2CCc3ccccc3C2c2cc(Cl)ccc21 (stereo unspecified)	inactive
C#C[C@]1(O)CC[C@H]2[C@@H]3CCC4=CCCC[C@@H]4[C@H]3C(=C)C[C@@]21CC	inactive
CC(C)N=c1cc2n(-c3ccc(Cl)cc3)c3ccccc3nc-2cc1Nc1ccc(Cl)cc1	inactive
CC1=C(/C=C/C(C)=C/C=C/C(C)=C/CO)C(C)(C)CCC1	inactive
CC1=C(/C=C/C(C)=C/C=C/C(C)=C/C=C/C=C(C)/C=C/C=C(C)/C=C/C2=C(C)C(=O)CCC2(C)C)C(C)(C)CCC1=O	inactive
CCCCC(CC)COC(=O)CC(C(=O)OCC(CC)CCCC)S(=O)(=O)O (stereo unspecified)	inactive
O=S(=O)(O)c1cc(O)c2c(N=Nc3ccc(Nc4ccccc4)c4c(S(=O)(=O)O)cccc34)cc(S(=O)(=O)O)cc2c1	inactive

system: CP325; experiment: as above; details: P. falciparum in erythrocytes, SYBR Green DNA, 72 h; series mostly up to 28.7 µM
Method in brief: as §1

SMILES	Potency
CCN(CC)CCOc1ccc(-c2nc3cc(Cl)ccc3s2)cc1	inactive
CC(=O)Oc1cc(C)c(OC(C)=O)c2ccccc12	15.1 µM (active)
C=C1C(=CC=C2CCC[C@@]3(C)[C@@H]2CC[C@H]3[C@H](C)CCCC(C)C)C[C@@H](O)C[C@@H]1O	inactive
Cc1cn([C@H]2C[C@H](O)[C@@H](CO)O2)c(=O)[nH]c1=O	inactive
CN(C)CCCN1c2ccccc2C(C)(C)c2ccccc21	inactive
O=CCCCC=O	inactive
CC(C)=O	inactive
O=C(O)c1cc(=O)c2c3nc4ccccc4oc-3cc(=O)c2[nH]1	inactive
CCOC(=O)C1=C(C)NC(C)=C(C(=O)OCC)C1c1ccccc1C=CC(=O)OC(C)(C)C	12 µM (active)
CCCCC(=O)O[C@]1(C(=O)CO)[C@H](C)C[C@H]2[C@@H]3CCC4=CC(=O)C=C[C@]4(C)[C@@]3(F)[C@@H](O)C[C@@]21C	inactive
CN1C(=O)CN2CCc3ccccc3C2c2cc(Cl)ccc21 (stereo unspecified)	inactive
C#C[C@]1(O)CC[C@H]2[C@@H]3CCC4=CCCC[C@@H]4[C@H]3C(=C)C[C@@]21CC	inactive
CC(C)N=c1cc2n(-c3ccc(Cl)cc3)c3ccccc3nc-2cc1Nc1ccc(Cl)cc1	inactive
CC1=C(/C=C/C(C)=C/C=C/C(C)=C/CO)C(C)(C)CCC1	inactive
CC1=C(/C=C/C(C)=C/C=C/C(C)=C/C=C/C=C(C)/C=C/C=C(C)/C=C/C2=C(C)C(=O)CCC2(C)C)C(C)(C)CCC1=O	inactive
CCCCC(CC)COC(=O)CC(C(=O)OCC(CC)CCCC)S(=O)(=O)O (stereo unspecified)	inactive
O=S(=O)(O)c1cc(O)c2c(N=Nc3ccc(Nc4ccccc4)c4c(S(=O)(=O)O)cccc34)cc(S(=O)(=O)O)cc2c1	inactive

Source: PubChem BioAssay (NCATS)
